Inconclusive results are not listed. A call without a number means that no potency is given here. Activity calls are given as the source filed them. The call rests on the fitted dose curve; in most records, active means well fitted curve in the direction sought with a large enough effect; inconclusive means small, poorly fitted or top-dose-only effect, or another doubt; inactive means no such curve, though single readings can be large; an effect the other way counts as inactive or inconclusive.
How the values were obtained:
[1] = qHTS of pediatric cancer cell lines to identify multiple opportunities for drug repurposing: Primary screen for BT-37 cells (AID 1347094); further: potency means the concentration at half of the fitted maximal effect
Method in brief: (§1)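 Phenotypic viability qHTS, 48 h compound exposure, CellTiter-Glo luminescence read-out; multi-concentration dosing so that potency and efficacy derive directly from the primary screen's curves.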

[2] = qHTS of pediatric cancer cell lines to identify multiple opportunities for drug repurposing: Primary screen for NB-EBc1 cells (AID 1347095); further: potency means the concentration at half of the fitted maximal effect
Method in brief: as §1

[3] = qHTS of pediatric cancer cell lines to identify multiple opportunities for drug repurposing: Primary screen for U-2 OS cells (AID 1347096); further: nearly all actives have a fitted effect of over 50% in size
Method in brief: (§2)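 Viability after 48 h compound treatment at 37C, 500-1,000 cells/well, read as ATP luminescence with CellTiter-Glo. Primary screens used 11-point (MIPE, 0.78 nM-46 µM) or 8-point (NPC, 0.59 nM-46 µM) final concentrations; follow-up screens used 11-point dilutions.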

[4] = qHTS of pediatric cancer cell lines to identify multiple opportunities for drug repurposing: Primary screen for Saos-2 cells (AID 1347097); further: nearly all actives have a fitted effect of over 40% in size; further: potency means the concentration at half of the fitted maximal effect
Method in brief: as §1

[5] = qHTS of pediatric cancer cell lines to identify multiple opportunities for drug repurposing: Primary screen for LAN-5 cells (AID 1347100); further: potency means the concentration at half of the fitted maximal effect
Method in brief: as §2

[6] = qHTS of pediatric cancer cell lines to identify multiple opportunities for drug repurposing: Primary screen for BT-12 cells (AID 1347101); further: nearly all actives have a fitted effect of over 25% in size
Method in brief: (§3)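 Cells (500-1,000/well) rested 5 h, then received compounds for 48 h; metabolically active cells were measured by CellTiter-Glo luminescence. Final concentrations spanned up to 46 µM (MIPE, 11-point) or 0.59 nM-46 µM (NPC, 8-point) in primary screens, 11-point in follow-ups.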

[7] = qHTS of pediatric cancer cell lines to identify multiple opportunities for drug repurposing: Primary screen for Rh18 cells (AID 1347102); further: nearly all actives have a fitted effect of over 65% in size; further: potency means the concentration at half of the fitted maximal effect
Method in brief: as §2

[8] = qHTS of pediatric cancer cell lines to identify multiple opportunities for drug repurposing: Primary screen for SK-N-SH cells (AID 1347098); further: nearly all actives have a fitted effect of over 65% in size; further: potency means the concentration at half of the fitted maximal effect
Method in brief: as §3

[9] = qHTS of pediatric cancer cell lines to identify multiple opportunities for drug repurposing: Primary screen for NB1643 cells (AID 1347099); further: nearly all actives have a fitted effect of over 50% in size; further: potency means the concentration at half of the fitted maximal effect
Method in brief: as §1

[10] = qHTS of pediatric cancer cell lines to identify multiple opportunities for drug repurposing: Primary screen for SK-N-MC cells (AID 1347093); further: potency means the concentration at half of the fitted maximal effect
Method in brief: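 Metabolically active cells were quantified by ATP-dependent luminescence (CellTiter-Glo, 15 min at room temperature) following 48 h treatment. Cells had been plated at 500-1,000 per well and settled for 5 h beforehand.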

| Structure (SMILES) | Potency [1] | Potency [2] | Potency [3] | Potency [4] | Potency [5] | Potency [6] | Potency [7] | Potency [8] | Potency [9] | Potency [10] |
| --- | --- | --- | --- | --- | --- | --- | --- | --- | --- | --- |
| COc1ccc2c(c1)[C@]13CCCCC1C(C2)N(C)CC3 (some centres not stated) | inactive | inactive | inactive | inactive | inactive | inactive | inactive |  |  |  |
| CCc1c(C(=O)C(N)=O)c2c(OCC(=O)O)cccc2n1Cc1ccccc1 | inactive | inactive | inactive | inactive | inactive | inactive | inactive | inactive | inactive |  |
| CC(C)(C)c1cc(C=C(C#N)C#N)cc(Br)c1O |  | 4.69 µM (active) | inactive |  |  |  | inactive |  | 4.69 µM (active) |  |
| C=C[C@@H]1CN2CCC1C[C@H]2[C@H](O)c1ccnc2ccccc12 (some centres not stated) |  | inactive | inactive | 18.7 µM (active) | inactive |  |  |  |  |  |
| c1ccc(CCCN2CCN(CCOC(c3ccccc3)c3ccccc3)CC2)cc1 | 24.3 µM (active) |  | inactive |  | 29.6 µM (active) |  |  |  | 26.4 µM (active) |  |
| CCOC(=O)Nc1ccc(NCc2ccc(F)cc2)cc1N | inactive | inactive | inactive | inactive |  | inactive |  |  |  |  |
| O=C1C(I)=CC(=C(c2cc(I)c(O)c(I)c2)c2ccccc2C(=O)O)C=C1I | inactive | inactive | inactive | inactive | inactive | inactive | inactive | inactive |  |  |
| CCO/N=C(\CC)C1=C(O)CC(c2c(C)cc(C)cc2C)CC1=O (configuration not stated) | inactive | inactive | inactive |  | inactive |  |  |  |  |  |
| COc1nn(CSP(=S)(OC)OC)c(=O)s1 |  |  | inactive |  |  |  |  |  |  |  |
| C=C1C[C@H]2[C@H]3CCC(=O)[C@@]3(C)CC[C@@H]2[C@@]2(C)C=CC(=O)C=C12 |  | inactive | inactive | inactive | inactive |  | inactive | inactive |  |  |
| O=S(=O)(CC1CS1)c1ccc(Oc2ccccc2)cc1 (configuration not stated) | 19.3 µM (active) | 23.5 µM (active) | inactive | 18.7 µM (active) | 23.5 µM (active) |  |  | 24.1 µM (active) | 18.7 µM (active) |  |
| O=S(=O)(F)Cc1ccccc1 |  | inactive | inactive | inactive | inactive |  | inactive | inactive | inactive |  |
| C#CC1(O)CCC2C3CCC4=CC(=O)CCC4(C)C3CCC21C (configuration not stated) | inactive |  | inactive |  | inactive |  |  | inactive | 23.5 µM (active) |  |
| Nc1ccc(N=Nc2ccccc2)cc1 |  |  |  | inactive | 38.6 µM (active) |  |  |  |  |  |
| CC(C)[C@H]1C(=O)N[C@H](CO)Cc2c[nH]c3cccc(c23)N1C | inactive | inactive | inactive |  |  | inactive | inactive | inactive | inactive |  |
| O=[N+]([O-])c1c2ccccc2cc2ccccc12 |  |  | inactive |  | inactive | inactive | inactive |  |  |  |
| c1cc2ccc3cccc4ccc(c1)c2c34 | inactive | inactive | inactive |  | inactive | inactive | inactive | inactive | inactive |  |
| O=S(=O)(c1ccc(Cl)cc1)c1ccc(Cl)cc1 |  |  | inactive |  | inactive |  | inactive |  |  |  |
| O=[N+]([O-])c1c(Cl)c(Cl)cc(Cl)c1Cl | inactive | inactive | inactive | inactive | inactive | inactive | inactive | inactive | inactive |  |
| CCCCCCCCc1ccc(O)cc1 |  |  | inactive | 39 µM (active) |  |  |  |  | inactive |  |
| CC(=CCCC1=CCC(C2=CC(=O)OC2O)OC1O)CCC1=C(C)CCCC1(C)C (configuration not stated) | inactive | inactive | inactive | inactive | inactive |  |  |  | inactive |  |
| O=c1cccc2n1CC1CNC[C@H]2C1 |  |  |  |  | 2.96 µM (active) |  | 3.32 µM (active) | 24.1 µM (active) | 5.9 µM (active) | 4.69 µM (active) |
| COc1ccc(CC2NCCc3cc(OC)c(OC)cc32)cc1OC (configuration not stated) | inactive | inactive | inactive | inactive | inactive | inactive |  | inactive |  |  |
| CC1(N2CCC(n3c([C@@H]4CCCNC4)nc4ccccc43)CC2)CCCCCCC1 |  | inactive | inactive |  | 20.9 µM (active) |  |  | 30.4 µM (active) | inactive |  |
| C1=C2CCCN[C@H]2[C@@H]2C[C@H]1[C@@H]1CCCCN1C2 | inactive | inactive | inactive | inactive | inactive | inactive | inactive | inactive |  |  |
| CC(=O)Nc1ccc(OC[C@](C)(O)C(=O)Nc2ccc([N+](=O)[O-])c(C(F)(F)F)c2)cc1 | inactive | inactive | inactive | inactive | inactive | inactive | inactive | inactive |  |  |
| CCCCCCCCCC(CC)c1ccc(S(=O)(=O)O)cc1 (configuration not stated) |  |  | inactive | 30.6 µM (active) | inactive | inactive |  | inactive | inactive |  |
| CC(C)Oc1cccc(NC(=O)c2ccccc2C(F)(F)F)c1 | inactive |  | inactive |  |  |  |  |  | inactive |  |
| O=C1C=CC[C@@H]2[C@H]3CCCN4CCC[C@@H](CN12)[C@@H]34 |  |  | inactive | inactive |  |  |  |  |  |  |
